Growth data for 13 molecules are collected here from PubChem BioAssay (NCI).

Holding throughout (assay): NCI-60 one-dose screen, 48 h (100 = growth as untreated, 0 = no growth, -100 = all killed)
What all share (conditions): 10 µM

Assay [1] has as its system EKVX NSCLC.
Assay [2] has as its system SN12C renal.
Assay [3] concerns UO-31 renal.
The subject of assay [4] is TK-10 renal.
The test system of assay [5] is ACHN renal.
The test system of assay [6] is CAKI-1 renal.
The subject of assay [7] is A498 renal.
The subject of assay [8] is CCRF-CEM leukemia.
For assay [9], the system named is MOLT-4 leukemia.
In assay [10] the test system is SR leukemia.

SMILES strings stand for the structures. This is part of a sample that, as a whole, favours compounds with a hit. Of some 83,000 tested, about 20% had one in any assay.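 The test compound was applied at a single concentration to cells in 96-well plates for 48 hours, and percent growth was recorded.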 Unmarked numbers belong to inactive results. Calls of active or inactive are those of the source. The calls were made as follows: active = growth percent below 10; inactive = the rest.

In the case of `Oc1[nH]c2ccc(Cl)cc2c1/C=c1/ccc2c(c1)N=C(c1cccs1)N=2`, the growth was 66.3% in [1]; 54.9% in [2]; 72.7% in assay [3]; 81.5% in [4]; 58% in [5]; 52.6% in assay [6]. For the same molecule, the growth in [7] was 44.6%; in assay [8], 31.9%; in assay [9] it was 42.3%; in assay [10], 37%.

For `CCN1CCC(CCOC)(CN2c3ccccc3Sc3ccc(Cl)cc32)C1` (stereo not given), the growth is 56.7% in [1]; 59.7% in assay [2]; 8.09% (active) in assay [3]; 64.1% in assay [4]; 47.2% in assay [5]; 46.6% in assay [6]. Also, the growth is 56.6% in assay [7], 30.5% in [8], 22.5% in assay [9] and 40.4% in assay [10].

With `CCN(CC)CCC(CNc1c(C)cnc2cc(Cl)ccc12)c1ccc(Cl)c(Cl)c1` (stereo not given), the growth in assay [1] was 73.5%; in [2] it was 59.1%; in assay [3] it was 44.5%; in assay [4] it was 94.4%; in [5] it was 54.8%; in assay [6], 62.1%. Further, the growth in [7] is 24.6%; in assay [8], 30.3%; in [9], 25.2%; in [10] it was -19.1% (active).

With `Oc1[nH]c2cc(Cl)ccc2c1/C=c1/ccc2c(c1)N=C(c1cc(F)cc(F)c1)N=2`, the growth was 57.2% in assay [1]; 64% in assay [2]; 43.3% in assay [3]; 58.8% in [4]; 46.3% in assay [5]; 17.1% in assay [6]. Further, the growth in assay [7] is 0.502% (active); in assay [8], 9.33% (active); in [9], 8.56% (active); in [10] it was 11.4%.

Consider `CC(C)=CCc1ccc(O)c(=O)cc1C(C)C`, for which the growth in [1] was 13.8%; in assay [2], 25%; in assay [3] it was -10.4% (active); in assay [4], 18.3%; in assay [5], 24.8%; in assay [6] it was -8.29% (active). Also, the growth in [7] is 52.6%; in assay [8], 9.68% (active); in [9], 8.5% (active); in [10], 5.25% (active).

As for `O=[N+]([O-])c1ccc(Oc2cccnc2)c([N+](=O)[O-])c1`, the growth in assay [1] is 93.9%; in assay [2], 97%; in [3] it was 58.3%; in assay [4], 67.5%; in assay [5], 72.4%; in [6], -9.25% (active). Also, the growth was 89.3% in [7], 20.1% in assay [8], 76.4% in assay [9] and 21.1% in assay [10].

In the case of `CCCCCC(=O)c1ccc(OCCCN2CCN(C(=O)OCC)CC2)cc1`, the growth in assay [1] is 83.4%; in assay [2] it was 94.8%; in [3], 77.4%; in assay [4], 101%; in [5], 96.1%; in assay [6], 95.2%. The growth in assay [7] is 95.5%; in assay [8] it was 21.1%; in assay [9], 78.6%; in [10], 84.4%.

`CCN(CC)CCCC(C)Nc1nc(-c2ccc(OC)cc2)nc2cc(Cl)ccc12` (stereo not given): the growth was 70.2% in assay [1]; 58% in assay [2]; 45% in [3]; 88.8% in assay [4]; 37% in assay [5]; 78.8% in assay [6]. The growth in assay [7] is 37.4%; in [8], 57.9%; in assay [9] it was 37.7%; in assay [10], 51.8%.

For the molecule `COc1ccc(/C=C/C(=O)Nc2ccc(-c3nc4ccc(F)cc4s3)cc2)cc1`, the growth is 85.3% in assay [1]; 93.8% in assay [2]; 84.2% in assay [3]; 104% in assay [4]; 107% in [5]; 95.5% in [6]. Further, the growth was 105% in assay [7], 81.3% in assay [8], 71.8% in assay [9] and 80.8% in assay [10].

For `COc1cc(-c2cc(C(=O)N3CCN(C(=O)c4ccccc4NCc4cccs4)CC3)nc3cc(-c4ccccc4)nn23)cc(OC)c1OC`, the growth is 94.4% in [1]; 87.5% in assay [2]; 39.8% in assay [3]; 70.1% in [4]; 73.9% in [5]; 55.2% in assay [6]. The growth is 74.2% in assay [7], 73.9% in [8], 79.3% in [9] and 23% in assay [10].

Regarding `O=C1OCC2=C1C(c1cccc(Cl)c1)c1cc3c(cc1N2CCO)OCCO3` (stereo not given), the growth in assay [1] was 49.4%; in [2], 30%; in [3] it was 22.1%; in [4], 68.4%; in assay [5] it was 30.5%; in assay [6], 19.9%. Moreover, the growth was -18.1% (active) in assay [7], 6.58% (active) in assay [8], 21.1% in [9] and 32.4% in assay [10].

Take `CCN(CC)CCN1CC(=O)Nc2cc(Cl)ccc21`: the growth was 101% in [1]; 103% in assay [2]; 82% in assay [3]; 114% in assay [4]; 104% in assay [5]; 90.7% in [6]. Moreover, the growth in assay [7] is 87.6%; in assay [8], 101%; in assay [9], 105%; in [10], 114%.

As to `O=C(CCCCCCC(=O)Nc1cccnc1)NO`, the growth in [1] was 96.7%; in [2] it was 71.2%; in [3] it was 30.3%; in assay [4], 41%; in assay [5], 65.7%; in assay [6] it was 46.6%. Further, the growth in assay [7] was 42.9%; in [8], 2% (active); in assay [9], 16.9%; in assay [10], 28.6%.
